The results in this text go back to PMC5700166.

The target in this assay is T1, GST-Dm-Relish (Drosophila melanogaster, UniProt Q94527 99-473).
T1 sequence: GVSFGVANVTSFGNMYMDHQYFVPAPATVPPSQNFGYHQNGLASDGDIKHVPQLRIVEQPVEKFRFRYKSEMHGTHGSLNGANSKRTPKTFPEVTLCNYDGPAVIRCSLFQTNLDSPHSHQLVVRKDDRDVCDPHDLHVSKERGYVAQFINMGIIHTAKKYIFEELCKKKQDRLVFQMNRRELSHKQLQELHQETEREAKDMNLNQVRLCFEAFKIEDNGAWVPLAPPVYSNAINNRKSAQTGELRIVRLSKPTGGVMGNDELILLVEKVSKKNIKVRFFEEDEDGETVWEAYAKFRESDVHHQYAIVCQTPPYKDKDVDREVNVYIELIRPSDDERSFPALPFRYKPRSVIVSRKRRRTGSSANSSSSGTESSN
The assay is described as follows: protein-binding microarray (PBM); PBM: ~300 nM protein, 6 mM HEPES pH 7.8, 80 mM KCl, 0.5 mM EDTA, 0.5 mM EGTA, 6% glycerol, 35 ng/ul poly-dIdC, 1% milk, 1 h, room temperature; Ap Aiptasia and Nv Nematostella (sea anemones) / Co Capsaspora / Aq Amphimedon (sponge) / Dm Drosophila / Hu human; RHD is the Rel homology domain; high values mean tight binding. As to conditions: dsDNA, one strand shown.
“CCGATTAACATCAGAAATACCCCTGATGTTAATCGGGTCTTGATTCGCTTGACGCTGCTG” registered a binding signal of 4.99 z-score.

“CCGATTAACATCAAATCATTCCCTGATGTTAATCGGGTCTTGATTCGCTTGACGCTGCTG” displayed a binding signal of 1.31 z-score.

Consider “CCGATTAACATCAGAATTACCCCTGATGTTAATCGGGTCTTGATTCGCTTGACGCTGCTG”, for which the binding signal was 2.94 z-score.

Consider “CCGATTAACATCAGGGGGGTTAATGATGTTAATCGGGTCTTGATTCGCTTGACGCTGCTG”, for which the binding signal was 6.25 z-score.

Sequence “CCGATTAACATCAAAATTCCCCCTGATGTTAATCGGGTCTTGATTCGCTTGACGCTGCTG” showed a binding signal of 9.16 z-score.

The sequence “CCGATTAACATCAATTCCCCTGATGATGTTAATCGGGTCTTGATTCGCTTGACGCTGCTG” returned a binding signal of 3.81 z-score.

The sequence “CCGATTAACATCAGGGGAATACCTGATGTTAATCGGGTCTTGATTCGCTTGACGCTGCTG” gave a binding signal of 9.67 z-score.

Take “CCGATTAACATCATTCCCGGGAATGATGTTAATCGGGTCTTGATTCGCTTGACGCTGCTG”: the binding signal is 1.81 z-score.

As for “CCGATTAACATCACGAAATCCCCTGATGTTAATCGGGTCTTGATTCGCTTGACGCTGCTG”, the binding signal was found to be 8.34 z-score.

“CCGATTAACATCAATCTTCCCCCTGATGTTAATCGGGTCTTGATTCGCTTGACGCTGCTG” yielded a binding signal of 4.07 z-score.

For the sequence “CCGATTAACATCAGAGTTCCCCCTGATGTTAATCGGGTCTTGATTCGCTTGACGCTGCTG”, the binding signal was 7 z-score.

“CCGATTAACATCAGGGGATAACCTGATGTTAATCGGGTCTTGATTCGCTTGACGCTGCTG” showed a binding signal of 7.51 z-score.

The sequence “CCGATTAACATCAGGGGATTCCATGATGTTAATCGGGTCTTGATTCGCTTGACGCTGCTG” showed a binding signal of 10 z-score.

As for “CCGATTAACATCAAGGGGGATATTGATGTTAATCGGGTCTTGATTCGCTTGACGCTGCTG”, the binding signal came out at 5.23 z-score.

Consider “CCGATTAACATCAGGGGGGAAAATGATGTTAATCGGGTCTTGATTCGCTTGACGCTGCTG”, for which the binding signal worked out at 4.99 z-score.

The sequence “CCGATTAACATCAAAATCCCCCTTGATGTTAATCGGGTCTTGATTCGCTTGACGCTGCTG” yielded a binding signal of 10.2 z-score.

Take “CCGATTAACATCAGGGGTATTTATGATGTTAATCGGGTCTTGATTCGCTTGACGCTGCTG”: the binding signal came to 3.79 z-score.

For the sequence “CCGATTAACATCAGGGAGTTTTATGATGTTAATCGGGTCTTGATTCGCTTGACGCTGCTG”, the binding signal is 5.65 z-score.

As to “CCGATTAACATCAAGGGGGTTTCTGATGTTAATCGGGTCTTGATTCGCTTGACGCTGCTG”, the binding signal amounted to 9.83 z-score.

In turn, “CCGATTAACATCAAAACTCCCCGTGATGTTAATCGGGTCTTGATTCGCTTGACGCTGCTG” had a binding signal of 7.5 z-score.

Consider “CCGATTAACATCAATTTTCCCCATGATGTTAATCGGGTCTTGATTCGCTTGACGCTGCTG”, for which the binding signal was 2.3 z-score.

Consider “CCGATTAACATCAAAAAATCCCATGATGTTAATCGGGTCTTGATTCGCTTGACGCTGCTG”, for which the binding signal was determined as 8.41 z-score.

Take “CCGATTAACATCAGGGGAAAGAATGATGTTAATCGGGTCTTGATTCGCTTGACGCTGCTG”: the binding signal was 3.01 z-score.

Regarding “CCGATTAACATCAATTTTCCCACTGATGTTAATCGGGTCTTGATTCGCTTGACGCTGCTG”, the binding signal amounted to 1.33 z-score.

On to “CCGATTAACATCAAATTTCCCATTGATGTTAATCGGGTCTTGATTCGCTTGACGCTGCTG”, for which the binding signal stood at 2.68 z-score.

Sequence “CCGATTAACATCAACAAAATCCCTGATGTTAATCGGGTCTTGATTCGCTTGACGCTGCTG” returned a binding signal of 6.66 z-score.

“CCGATTAACATCAGGGGAAAACATGATGTTAATCGGGTCTTGATTCGCTTGACGCTGCTG” yielded a binding signal of 5.04 z-score.

The sequence “CCGATTAACATCAGGCCTTTCCCTGATGTTAATCGGGTCTTGATTCGCTTGACGCTGCTG” returned a binding signal of 5.87 z-score.

As for “CCGATTAACATCAGGGAGTACCCTGATGTTAATCGGGTCTTGATTCGCTTGACGCTGCTG”, the binding signal was 8.1 z-score.

As for “CCGATTAACATCAGGACGTCCCCTGATGTTAATCGGGTCTTGATTCGCTTGACGCTGCTG”, the binding signal came out at 5.29 z-score.

In turn, “CCGATTAACATCACAAAAAACCCTGATGTTAATCGGGTCTTGATTCGCTTGACGCTGCTG” had a binding signal of 5.51 z-score.

“CCGATTAACATCAGATAATCCCCTGATGTTAATCGGGTCTTGATTCGCTTGACGCTGCTG”: the binding signal came to 6.59 z-score.

In turn, “CCGATTAACATCAGGGAAAGACCTGATGTTAATCGGGTCTTGATTCGCTTGACGCTGCTG” registered a binding signal of 5.61 z-score.

Take “CCGATTAACATCAGGGGAAAAGATGATGTTAATCGGGTCTTGATTCGCTTGACGCTGCTG”: the binding signal was found to be 1.82 z-score.

“CCGATTAACATCAGCAATCCCCCTGATGTTAATCGGGTCTTGATTCGCTTGACGCTGCTG” registered a binding signal of 5.79 z-score.

Regarding “CCGATTAACATCAAGGGGGAATCTGATGTTAATCGGGTCTTGATTCGCTTGACGCTGCTG”, the binding signal was found to be 6.04 z-score.

The sequence “CCGATTAACATCAATAAAACCCCTGATGTTAATCGGGTCTTGATTCGCTTGACGCTGCTG” gave a binding signal of 7.35 z-score.

“CCGATTAACATCACAAAATTCCCTGATGTTAATCGGGTCTTGATTCGCTTGACGCTGCTG” gave a binding signal of 6.16 z-score.

“CCGATTAACATCAAGAGATTCCCTGATGTTAATCGGGTCTTGATTCGCTTGACGCTGCTG” had a binding signal of 2.38 z-score.

“CCGATTAACATCAAGGGGAATTCTGATGTTAATCGGGTCTTGATTCGCTTGACGCTGCTG” displayed a binding signal of 8.49 z-score.
